This note sets out measurements from PubChem BioAssay (EPA / NIEHS).

Structures are written as SMILES. Results filed as inconclusive are left out. Active and inactive are the calls of the source. How the source made its calls: active means hit-call score of the fitted dose curve at least 0.9, where 1 is the maximum; inconclusive means response in the unintended direction; inactive means score below 0.9.

One assay deals with Thyroperoxidase (TPO), gene 54314. Kind of assay: CCTE_Simmons_AUR_rTPO: CCTE's Amplex UltraRed Assay for Thyroperoxidase (TPO) Inhibition, Simmons Lab (AID 2283662).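 On AC50: potency for loss of signal meaning inhibition of peroxidase activity.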 A digest of the protocol:
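Cell-free peroxidase activity assay using rat thyroid gland microsomes with excess H2O2 (300 uM) and 25 uM Amplex UltraRed. Compounds tested from 5 nM to 87.5 uM; fluorescence measured after 30 min at 37C, analysed relative to DMSO baseline.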
Consider `CCNc1ccccc1`, for which the result was inactive.
Take `O=C(OC[C@H]1O[C@@H](OC(=O)c2cc(O)c(O)c(OC(=O)c3cc(O)c(O)c(O)c3)c2)[C@H](OC(=O)c2cc(O)c(O)c(OC(=O)c3cc(O)c(O)c(O)c3)c2)[C@@H](OC(=O)c2cc(O)c(O)c(OC(=O)c3cc(O)c(O)c(O)c3)c2)[C@@H]1OC(=O)c1cc(O)c(O)c(OC(=O)c2cc(O)c(O)c(O)c2)c1)c1cc(O)c(O)c(OC(=O)c2cc(O)c(O)c(O)c2)c1`: the AC50 (commonly the concentration at which the activity in the assay is half-maximal) was 1.03 µM (active).
Same read-out and setting: the value for `C[C@](N)(Cc1ccc(O)c(O)c1)C(=O)O` was 0.696 µM (active).
Same read-out and setting: under `Cc1[nH]cnc1C[C@H]1CCc2c(C)c3ccccc3n2C1=O` stands 27.6 µM (active); under `CN(C)c1ccc(Cc2ccc(N(C)C)cc2)cc1`, 12 µM (active); under `Cc1ccc(N)cc1O`, 1.18 µM (active).
On the same count and under the same terms, under `Nc1cccc(N)c1` stands 5.02 µM (active).
Regarding `Nc1ccc(Nc2ccccc2)cc1`, the AC50 was 3.09 µM (active).
With `CCn1nc(Cc2ccccc2)cc1C1CCN(C[C@H]2C[C@H](N(C)[C@@H](C(=O)O)C(C)C)C[C@@H]2c2cccc(F)c2)CC1`, the AC50 was 30.7 µM (active).
Still for that read-out and setting: the value for `O=C(O)CCN(C1(C(=O)NO)CCCC1)S(=O)(=O)c1ccc(Oc2ccc(F)cc2)cc1` was 27.7 µM (active); that for `O=C(CCCCCCCCc1cccnc1)N1CCC(C=C(c2ccccc2)c2ccccc2)CC1` was 27.6 µM (active); that for `O=c1n(CC2CO2)c(=O)n(CC2CO2)c(=O)n1CC1CO1` (stereo not drawn) was 21.1 µM (active).
Turning to `Oc1ccc2c(c1)-c1ccccc1C2`, the AC50 is 10.6 µM (active).
Take `NC(=O)NO`: the AC50 is 43.8 µM (active).
As to `O=P(OC(CCl)CCl)(OC(CCl)CCl)OC(CCl)CCl`, the call was inactive.

Tested on in a further assay: not listed separately
Kind of assay: CCTE_Simmons_CellTiterGLO_HEK293T: Viability Assessment in CCTE's Assays for Thyroperoxidase (TPO) Inhibition, Simmons Lab (AID 2283665).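 On AC50: cells exposed to compound for 24 h before readout; actives reduce ATP signal below DMSO vehicle meaning cytotoxicity.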 A digest of the protocol: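 HEK293T, 10 000 cells/well, DMEM + 1% FBS; 8-pt titration 5 nM–87.5 uM [final], 0.5% DMSO; 24 hr, 37C, 5% CO2; CellTiter-Glo luminescence; n=3 biological replicates.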
Regarding `CCNc1ccccc1`, the outcome was inactive.
Turning to `O=C(OC[C@H]1O[C@@H](OC(=O)c2cc(O)c(O)c(OC(=O)c3cc(O)c(O)c(O)c3)c2)[C@H](OC(=O)c2cc(O)c(O)c(OC(=O)c3cc(O)c(O)c(O)c3)c2)[C@@H](OC(=O)c2cc(O)c(O)c(OC(=O)c3cc(O)c(O)c(O)c3)c2)[C@@H]1OC(=O)c1cc(O)c(O)c(OC(=O)c2cc(O)c(O)c(O)c2)c1)c1cc(O)c(O)c(OC(=O)c2cc(O)c(O)c(O)c2)c1`, the AC50 is 1.41 µM (active).
On the same count and under the same terms, the value for `C[C@](N)(Cc1ccc(O)c(O)c1)C(=O)O` was 39.8 µM (active); that for `CN(C)c1ccc(Cc2ccc(N(C)C)cc2)cc1` was 22.3 µM (active).
`Cc1ccc(N)cc1O`: the molecule was classed as inactive.
On the same count and under the same terms, under `Nc1cccc(N)c1` stands “inactive”.
For the molecule `Nc1ccc(Nc2ccccc2)cc1`, the AC50 was 38.4 µM (active).
Same read-out and setting: under `CCn1nc(Cc2ccccc2)cc1C1CCN(C[C@H]2C[C@H](N(C)[C@@H](C(=O)O)C(C)C)C[C@@H]2c2cccc(F)c2)CC1` stands 42.8 µM (active).
As to `O=C(O)CCN(C1(C(=O)NO)CCCC1)S(=O)(=O)c1ccc(Oc2ccc(F)cc2)cc1`, the outcome was inactive.
Consider `O=C(CCCCCCCCc1cccnc1)N1CCC(C=C(c2ccccc2)c2ccccc2)CC1`, for which the AC50 is 5.13 µM (active).
Turning to `O=c1n(CC2CO2)c(=O)n(CC2CO2)c(=O)n1CC1CO1` (stereo not drawn), the result was inactive.
`Oc1ccc2c(c1)-c1ccccc1C2`: the AC50 was 60.1 µM (active).
Regarding `NC(=O)NO`, the result was inactive.
On to `O=P(OC(CCl)CCl)(OC(CCl)CCl)OC(CCl)CCl`, for which the molecule was called inactive.

Tested on in another assay: not listed separately
Kind of assay: Tanguay_ZF_120hpf_TR_legacy: (Legacy) Oregon State University Tanguay Lab 120 Hour Post-fertilization zebrafish Assay for Touch Response (AID 2283667). The gist of the method:
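5D WT embryos; static exposure to 120 hpf, 28C, sealed/dark; DMSO 0.64% v/v final. TR scored present/absent; dead embryos excluded. Pos ctrl 5uM trimethyltin chloride.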
On to `CCNc1ccccc1`, for which the call was inactive.
Still for that read-out and setting: the value for `O=C(OC[C@H]1O[C@@H](OC(=O)c2cc(O)c(O)c(OC(=O)c3cc(O)c(O)c(O)c3)c2)[C@H](OC(=O)c2cc(O)c(O)c(OC(=O)c3cc(O)c(O)c(O)c3)c2)[C@@H](OC(=O)c2cc(O)c(O)c(OC(=O)c3cc(O)c(O)c(O)c3)c2)[C@@H]1OC(=O)c1cc(O)c(O)c(OC(=O)c2cc(O)c(O)c(O)c2)c1)c1cc(O)c(O)c(OC(=O)c2cc(O)c(O)c(O)c2)c1` was “inactive”; that for `C[C@](N)(Cc1ccc(O)c(O)c1)C(=O)O` was “inactive”; that for `CC(=O)c1ccc2c(c1)[C@H](NC(=O)c1ccc(F)cc1)[C@@H](O)C(C)(C)O2` was “inactive”.
Still for that read-out and setting: under `Cc1[nH]cnc1C[C@H]1CCc2c(C)c3ccccc3n2C1=O` stands “inactive”; under `CN(C)c1ccc(Cc2ccc(N(C)C)cc2)cc1`, “inactive”.
Same read-out and setting: under `Cc1ccc(N)cc1O` stands “inactive”.
As to `Nc1cccc(N)c1`, the molecule was called inactive.
On the same count and under the same terms, under `CCn1nc(Cc2ccccc2)cc1C1CCN(C[C@H]2C[C@H](N(C)[C@@H](C(=O)O)C(C)C)C[C@@H]2c2cccc(F)c2)CC1` stands “inactive”.
The same measure, in the same setting: under `O=C(O)CCN(C1(C(=O)NO)CCCC1)S(=O)(=O)c1ccc(Oc2ccc(F)cc2)cc1` stands “inactive”.
On the same count and under the same terms, under `O=C(CCCCCCCCc1cccnc1)N1CCC(C=C(c2ccccc2)c2ccccc2)CC1` stands “inactive”; under `O=c1n(CC2CO2)c(=O)n(CC2CO2)c(=O)n1CC1CO1` (stereo not drawn), “inactive”.
As to `Cn1c(=O)c2c(ncn2C)n(C)c1=O`, the molecule was called inactive.
As for `O=C1CCCCCN1`, the result was inactive.
Still for that read-out and setting: under `COc1cccc(-c2ccc(/C=C\CN3CCCCCC3)cc2Cl)c1` stands “inactive”; under `CCCCCCCCO`, “inactive”.
Take `CC(=O)OCCC(C)C`: the result was inactive.
On the same count and under the same terms, the value for `CC(O)CN(CCN(CC(C)O)CC(C)O)CC(C)O` (stereo not drawn) was “inactive”.
As for `Oc1ccc2c(c1)-c1ccccc1C2`, the AC50 is 32.1 µM (active).
For the molecule `CNCc1ccc(NC(=O)c2c[nH]c3c2C(=O)CCC3)cc1`, the molecule was called inactive.
Still for that read-out and setting: under `NC(=O)NO` stands “inactive”; under `CC(C)CCO`, “inactive”.
Same read-out and setting: the value for `O=C(O)CC(O)C(=O)O` (stereo not drawn) was “inactive”; that for `CCOCCOCCOCCO` was “inactive”.
